POLK inh = qHTS for Inhibitors of Polymerase Kappa; DNA polymerase kappa (Homo sapiens), Q9UBT6; purified Pol kappa, fluorescent DNA synthesis assay, 10 min; Potency, µM (doses to about 107 µM), actives largely listed as inhibitors; 0.53% of 400,000 active
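Kinetic fluorescence readout at 0 and 10 min followed reaction start with substrate at 50 nM final. Beforehand, enzyme (10 nM Pol kappa) stood 15 min with compound at room temperature; buffer-only wells were negative controls.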
Pol iota inh = qHTS for Inhibitors of Polymerase Iota | DNA polymerase iota (Homo sapiens), Q9UNA4 | Pol iota fluorescent replication assay, 10 min | Potency, µM (doses to about 115 µM), actives largely listed as inhibitors | 1% of 390,000 active
Target sequence (Q9UNA4 whole entry, looked up): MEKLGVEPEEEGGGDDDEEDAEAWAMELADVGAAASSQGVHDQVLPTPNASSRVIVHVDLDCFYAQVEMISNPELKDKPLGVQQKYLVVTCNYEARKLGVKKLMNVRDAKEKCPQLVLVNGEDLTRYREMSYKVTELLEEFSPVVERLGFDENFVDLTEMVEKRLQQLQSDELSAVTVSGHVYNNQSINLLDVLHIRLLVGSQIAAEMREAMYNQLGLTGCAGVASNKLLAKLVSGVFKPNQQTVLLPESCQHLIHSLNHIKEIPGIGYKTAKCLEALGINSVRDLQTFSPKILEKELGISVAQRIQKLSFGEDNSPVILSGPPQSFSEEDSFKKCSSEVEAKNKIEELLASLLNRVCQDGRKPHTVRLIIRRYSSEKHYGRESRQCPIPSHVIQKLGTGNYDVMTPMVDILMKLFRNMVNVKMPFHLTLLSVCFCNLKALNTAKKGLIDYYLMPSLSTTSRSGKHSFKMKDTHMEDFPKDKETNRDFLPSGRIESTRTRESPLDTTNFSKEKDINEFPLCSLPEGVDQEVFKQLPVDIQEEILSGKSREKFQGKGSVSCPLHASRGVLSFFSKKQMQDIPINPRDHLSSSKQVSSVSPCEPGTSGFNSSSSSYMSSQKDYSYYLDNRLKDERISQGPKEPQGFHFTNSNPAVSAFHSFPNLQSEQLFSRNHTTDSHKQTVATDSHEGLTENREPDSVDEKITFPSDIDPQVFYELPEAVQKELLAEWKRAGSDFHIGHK
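Pol iota at 10 nM preincubated 15 min with compounds at room temperature; reaction started with fluorescent substrate, 50 nM final. Fluorescence read kinetically at 0 and 10 min; buffer-only wells as negative control.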
GLS inhibitor = qHTS for Inhibitors of Glutaminase (GLS); GLS enzymatic activity, qHTS titration; Potency, µM (titrated, usually from 45.5 µM), actives largely listed as inhibitors; 0.21% of 410,000 active; AID 624170, 2012
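Glutamate formation by hKGA was monitored fluorometrically using coupled glutamate oxidase, HRP and Amplex Red. Substrate was added as 1 mM L-glutamine solution; incubation was 30 min at RT after an initial read.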
GCN5L2 inh = qHTS Assay for Inhibitors of GCN5L2; GCN5L2 HAT assay, ThioGlo1 CoA-SH fluorescence; 0.21% of 390,000 active; AID 504327, 2011; Potency, µM (series often up to 58.9 µM), usual class: inhibitors
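Enzyme at 20nM final was mixed with library compounds for 15 min at room temperature. Peptide H3(1-25) at 75uM, acetyl-CoA at 70uM and ThioGlo1 at 50uM were then added. Plates were read immediately and after 20 min (Ex340nm/Em540nm).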
Pol eta inh = qHTS for Inhibitors of Polymerase Eta; Potency, µM (highest dose often 114 µM), hits mostly inhibitors; recombinant Pol eta, fluorescent DNA replication assay; 1.2% of 390,000 active; AID 588591, 2011; DNA polymerase eta (Homo sapiens), Q9Y253
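Pol eta (10 nM) was preincubated with compounds for 15 min at room temperature, after which fluorescent replication substrate (50 nM final) was added to start the reaction. Fluorescence was read kinetically at 0 and 10 min.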
Pol beta inh = qHTS Assay for Inhibitors of DNA Polymerase Beta | P06746 | Pol beta primer extension/strand displacement, fluorescence kinetic | Potency, µM (top dose mostly 114 µM), most hits filed as inhibitors | 1.3% of 340,000 active
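Homogeneous kinetic assay of primer extension and strand displacement by 10 nM Pol beta, preincubated 15 min at room temperature with compound before 50 nM substrate (final) was added. Read at 0 and 10 min; four-parameter Hill fit.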
Large screens that a line does not name were inactive. The list is not random: actives were taken first. Their share in the collection is about 2.4%. Calls come from the whole dose curve; as a rule, active = well fitted inhibition curve with a large enough effect; inconclusive = small, poorly fitted or top-dose-only effect, or another doubt; inactive = no such curve, though single readings can be large or run the other way.

COc1c2occc2c(OC)c2c(=O)cc(C)oc12	none
O=C1CCCC2=C1C(c1ccc(O)c(O)c1)Nc1ccc3ccccc3c12 (stereo not given)	POLK inh inconclusive, Pol iota inh 79.4µM, GLS inhibitor inconclusive, Pol eta inh inconclusive (no result: GCN5L2 inh, Pol beta inh)
O=C1C=Cc2cccc3ccc(O)c1c23	none (no result: GCN5L2 inh, Pol beta inh)
COC(=O)Cn1cc(/C=N/NC(=O)COc2cccc3cccnc23)c2ccccc21	Pol beta inh inconclusive
CN(C)c1ccc2ccc3cccc4ccc1c2c34	Pol iota inh inconclusive (no result: GLS inhibitor, GCN5L2 inh, Pol eta inh, Pol beta inh)
COc1cccc(NC(=O)C2CCCN2S(=O)(=O)c2ccc3nc(-c4ccccc4)[nH]c3c2)c1 (stereo not given)	Pol eta inh inconclusive
CCN(CC)C(=O)c1ccc(/C=C/c2c[nH]c3ccccc23)[n+](C)c1	none
CCOc1ccc(-c2csc(/C(C#N)=C\c3ccc(O)c([N+](=O)[O-])c3)n2)cc1	Pol iota inh inconclusive, GCN5L2 inh inconclusive, Pol eta inh 22µM, Pol beta inh 28µM
CC(C)C(NS(=O)(=O)c1ccccc1)C(=O)NC1CCCC1 (stereo not given)	Pol iota inh inconclusive
Cc1ccc(Nc2c(-c3ccccc3O)nc3cnccn23)cc1	GLS inhibitor 7.9µM
Cc1cnc2c(C)cccc2c1C	none (no result: GLS inhibitor, GCN5L2 inh, Pol eta inh, Pol beta inh)
COc1cccc2cc(C(=O)NCc3ccco3)c(=Nc3ccc(C(=O)O)cc3)oc12	GLS inhibitor inconclusive, Pol eta inh 89.1µM
CCC(C)[C@H](NC(=O)[C@@H]1Cc2c([nH]c3ccccc23)C2c3ccccc3C(=O)N21)C(=O)N1CCC[C@@H]1C(=O)O (stereo not given in full)	GLS inhibitor inconclusive
N#C/C(=C\c1ccc(O)c(O)c1)C(=O)NCCc1ccccc1	POLK inh inconclusive, Pol iota inh inconclusive, Pol eta inh 8.91µM
COc1ccc(NC(=S)Nc2ccc3nc(C)c(C)nc3c2)cc1	none
Cc1cc(C)c(S(=O)(=O)Nc2cc(SCC(=O)O)c(O)c3ccccc23)cc1C	Pol iota inh 20µM, Pol eta inh 35µM
COc1cc(/C=C(\C#N)C(=O)NCCc2ccccc2)cc(OC)c1O	none
O=C1/C(=C\c2ccc(Br)o2)SC(=Nc2ccccc2)N1c1ccccc1	POLK inh inconclusive, Pol iota inh inconclusive, Pol beta inh 0.4µM
Cc1sc2nc(CSC(C)C(=O)Nc3ccccn3)[nH]c(=O)c2c1C (stereo not given)	Pol eta inh 70.8µM (no result: Pol beta inh)
O=C(O)c1ccc(CN2C(=O)CSC2=S)cc1	POLK inh 50.1µM, Pol iota inh inconclusive, Pol beta inh inconclusive
O=C(NC1CCSC1=O)c1ccccc1 (stereo not given)	none
Cc1ccc2c(c1)N(CC(=O)NCCCc1ccccc1)C(=O)c1cccnc1O2	GCN5L2 inh 40µM
CCCn1c(SCC(=O)N2c3ccccc3Sc3ccccc32)nc2c1c(=O)n(C)c(=O)n2C	Pol iota inh 89.1µM
COCC1=C(C(=O)OC(C)OC(=O)OC(C)C)N2C(=O)C(NC(=O)/C(=N\OC)c3csc(N)n3)C2SC1 (stereo not given)	none (no result: POLK inh, Pol iota inh, GCN5L2 inh, Pol eta inh, Pol beta inh)
COc1ccc(S(=O)(=O)c2c(SC)nn(CC(=O)Nc3ccc(C)c(Cl)c3)c2N)cc1	none
CCOc1ccc(-c2nnc3ccc(SCC(=O)NCc4ccco4)nn23)cc1	Pol iota inh inconclusive, Pol eta inh inconclusive, Pol beta inh 25.1µM
COc1ccc(CCNC(=O)c2ccc(N3CCCCS3(=O)=O)cc2)cc1OC	Pol iota inh 79µM, Pol beta inh inconclusive
CS(=O)c1ccccc1O (stereo not given)	none
O=C(NCc1ccccn1)C1CCN(S(=O)(=O)c2ccccc2)CC1	none
Nc1ccc(/C=C/c2ccnc3ccccc23)cc1[N+](=O)[O-]	Pol iota inh inconclusive (no result: GLS inhibitor, GCN5L2 inh, Pol eta inh, Pol beta inh)
O=C(NCCCc1nc2ccccc2n1CCCCOc1ccccc1)C1CCCCC1	none (no result: GLS inhibitor, GCN5L2 inh, Pol eta inh, Pol beta inh)
Cc1occc1C(=O)N/N=C/C=C/c1ccc(N(C)C)cc1	GCN5L2 inh inconclusive
CC1CCN(S(=O)(=O)c2ccc(NC(=O)C3CCCCC3C(=O)O)cc2)CC1 (stereo not given)	GLS inhibitor 11µM (no result: GCN5L2 inh, Pol beta inh)
CC(C)(C)n1ncc2c(=O)n(Cc3cccc(C#N)c3)cnc21	none (no result: GLS inhibitor, GCN5L2 inh, Pol eta inh, Pol beta inh)
CCn1c(SCC(=O)NCc2ccco2)nnc1-c1cccs1	Pol beta inh 31.6µM
COc1cc(/C=C2\SC(=O)N(Cc3ccc(Cl)cc3)C2=O)cc([N+](=O)[O-])c1O	Pol iota inh inconclusive, Pol eta inh 79µM
O=C(N/N=C/c1ccc[nH]1)c1ccc(COc2cccc3cccnc23)cc1	none
Cc1ccccc1C(=O)Nc1ccc(C(=O)N2CCCC(O)c3cc(Cl)ccc32)c(C)c1 (stereo not given)	none (no result: POLK inh, Pol iota inh, GCN5L2 inh, Pol eta inh, Pol beta inh)
NC(=O)COc1ccc2cc(-c3ccc(F)cc3)c(=O)oc2c1	Pol beta inh 25.1µM
Cn1c2ccccc2c2nnc(SCCOc3ccccc3)nc21	none (no result: GLS inhibitor, GCN5L2 inh, Pol eta inh, Pol beta inh)
COc1ccccc1N1CCN(C(=O)N2CCOCC2)CC1	Pol iota inh 89.1µM
O=C(COC(=O)CCC1CCCC1)Nc1nc2c(F)c(F)c(F)cc2s1	none
CCCCC1=CC2=CC(=O)C(C)(OC(=O)CC)C(=O)C2=CN1C(CO)CO (stereo not given)	Pol iota inh inconclusive
COc1ccc(N2Cc3cccc(C(=O)O)c3C2=O)cc1	POLK inh inconclusive, Pol iota inh inconclusive, GLS inhibitor 16µM, GCN5L2 inh inconclusive, Pol eta inh 4µM, Pol beta inh 7.1µM
c1ccc(Sc2ccccn2)cc1	none (no result: GCN5L2 inh, Pol beta inh)
O=C(Nc1ccc(S(=O)(=O)Nc2nccs2)cc1)c1cc(-c2ccccc2Cl)nc2ccccc12	Pol iota inh inconclusive, Pol eta inh 28µM, Pol beta inh inconclusive
